Test results reported in the supplement of paper PMC10849652.
About 7,900 targets were measured; listed, in parts, are those with a hit and a random draw of the rest. About 0.6% of all pairs of compound and target were hits. A number with no mark means an inactive call.

Legend:
Test in all cases: log2 fold change, soluble protein after heating vs DMSO (PISA); higher = thermal stabilisation; K562 cells, 10 uM, 30 min; active = over 0.2 and 3.5 SD of the protein, either way, in both replicates (recomputed)
[1] = compound: CS(=O)(=O)c1ccc(-c2cnc(N)c(C(=O)Nc3ccccc3)n2)cc1
Method in brief: (§1)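 K562 cells at 2×10^6 cells/mL were treated for 30 min with 10 μM compound, and aliquots were heated for 3 min over 48°C-58°C before pooling. Extraction used PBS with 0.5% NP-40 at 4°C, and soluble protein was the supernatant after 21,000xg for 90 min, measured by TMTpro 16plex LC-MS/MS with channel sums equalised. Thermal stability values, relative to control samples and from duplicates, are log2 fold changes.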

crizotinib = compound: C[C@@H](Oc1cc(-c2cnn(C3CCNCC3)c2)cnc1N)c1c(Cl)ccc(F)c1Cl [crizotinib]
Method in brief: as §1

[2] = compound: C[C@@H]1COCCN1C2=NC(=NC(=C2)C3(CC3)S(=O)(=O)C)C4=C5C=CNC5=CC=C4
Method in brief: as §1

[3] = compound: C[C@H](C1=CC=C(C=C1)C(=O)NC2=C3C=CNC3=NC=C2)N
Method in brief: as §1

duvelisib = compound: C[C@H](Nc1ncnc2nc[nH]c12)c1cc2cccc(Cl)c2c(=O)n1-c1ccccc1 [duvelisib]
Method in brief: as §1

gandotinib = compound: Cc1cc(Nc2cc(CN3CCOCC3)c3nc(C)c(Cc4ccc(Cl)cc4F)n3n2)n[nH]1 [gandotinib]
Method in brief: as §1

tozasertib = compound: Cc1cc(Nc2cc(N3CCN(C)CC3)nc(Sc3ccc(NC(=O)C4CC4)cc3)n2)n[nH]1 [tozasertib]
Method in brief: as §1

[4] = compound: Cc1cc(SCc2sc(-c3ccc(C(F)(F)F)cc3)nc2C)ccc1OCC(=O)O
Method in brief: as §1

doramapimod = compound: Cc1ccc(-n2nc(C(C)(C)C)cc2NC(=O)Nc2ccc(OCCN3CCOCC3)c3ccccc23)cc1 [doramapimod]
Method in brief: as §1

ispinesib = compound: Cc1ccc(C(=O)N(CCCN)[C@@H](c2nc3cc(Cl)ccc3c(=O)n2Cc2ccccc2)C(C)C)cc1 [ispinesib]
Method in brief: as §1

bafetinib = compound: Cc1ccc(NC(=O)c2ccc(CN3CC[C@H](N(C)C)C3)c(C(F)(F)F)c2)cc1Nc1nccc(-c2cncnc2)n1 [bafetinib]
Method in brief: as §1

[5] = compound: Cc1cccc(CC(=O)N2CCc3c2ccc(-c2cn(C)c4ncnc(N)c24)c3F)n1
Method in brief: as §1

nilotinib = compound: Cc1cn(-c2cc(NC(=O)c3ccc(C)c(Nc4nccc(-c5cccnc5)n4)c3)cc(C(F)(F)F)c2)cn1 [nilotinib]
Method in brief: as §1

[6] = compound: Cc1nc(Nc2n[nH]c3c2CN(C(=O)N[C@H](CN(C)C)c2ccccc2)C3(C)C)c2sccc2n1
Method in brief: as §1

dasatinib = compound: Cc1nc(Nc2ncc(C(=O)Nc3c(C)cccc3Cl)s2)cc(N2CCN(CCO)CC2)n1 [dasatinib]
Method in brief: as §1

[7] = compound: Cc1ncc(-c2ccnc(Nc3ccc(S(C)(=O)=O)cc3)n2)n1C(C)C
Method in brief: as §1

[8] = compound: Cn1cc(-c2ccc3c(c2)CCN3C(=O)Cc2cccc(C(F)(F)F)c2)c2c(N)ncnc21
Method in brief: as §1

[9] = compound: Cn1cc(-c2ccc3nnc(C(F)(F)c4ccc5ncccc5c4)n3n2)cn1
Method in brief: as §1

tipifarnib = compound: Cn1cncc1[C@@](N)(c1ccc(Cl)cc1)c1ccc2c(c1)c(-c1cccc(Cl)c1)cc(=O)n2C [tipifarnib]
Method in brief: as §1

mubritinib = compound: FC(F)(F)c1ccc(/C=C/c2nc(COc3ccc(CCCCn4ccnn4)cc3)co2)cc1 [mubritinib]
Method in brief: as §1

UniProt Q9Y2I1, sequence (Q9Y2I1 whole entry, looked up): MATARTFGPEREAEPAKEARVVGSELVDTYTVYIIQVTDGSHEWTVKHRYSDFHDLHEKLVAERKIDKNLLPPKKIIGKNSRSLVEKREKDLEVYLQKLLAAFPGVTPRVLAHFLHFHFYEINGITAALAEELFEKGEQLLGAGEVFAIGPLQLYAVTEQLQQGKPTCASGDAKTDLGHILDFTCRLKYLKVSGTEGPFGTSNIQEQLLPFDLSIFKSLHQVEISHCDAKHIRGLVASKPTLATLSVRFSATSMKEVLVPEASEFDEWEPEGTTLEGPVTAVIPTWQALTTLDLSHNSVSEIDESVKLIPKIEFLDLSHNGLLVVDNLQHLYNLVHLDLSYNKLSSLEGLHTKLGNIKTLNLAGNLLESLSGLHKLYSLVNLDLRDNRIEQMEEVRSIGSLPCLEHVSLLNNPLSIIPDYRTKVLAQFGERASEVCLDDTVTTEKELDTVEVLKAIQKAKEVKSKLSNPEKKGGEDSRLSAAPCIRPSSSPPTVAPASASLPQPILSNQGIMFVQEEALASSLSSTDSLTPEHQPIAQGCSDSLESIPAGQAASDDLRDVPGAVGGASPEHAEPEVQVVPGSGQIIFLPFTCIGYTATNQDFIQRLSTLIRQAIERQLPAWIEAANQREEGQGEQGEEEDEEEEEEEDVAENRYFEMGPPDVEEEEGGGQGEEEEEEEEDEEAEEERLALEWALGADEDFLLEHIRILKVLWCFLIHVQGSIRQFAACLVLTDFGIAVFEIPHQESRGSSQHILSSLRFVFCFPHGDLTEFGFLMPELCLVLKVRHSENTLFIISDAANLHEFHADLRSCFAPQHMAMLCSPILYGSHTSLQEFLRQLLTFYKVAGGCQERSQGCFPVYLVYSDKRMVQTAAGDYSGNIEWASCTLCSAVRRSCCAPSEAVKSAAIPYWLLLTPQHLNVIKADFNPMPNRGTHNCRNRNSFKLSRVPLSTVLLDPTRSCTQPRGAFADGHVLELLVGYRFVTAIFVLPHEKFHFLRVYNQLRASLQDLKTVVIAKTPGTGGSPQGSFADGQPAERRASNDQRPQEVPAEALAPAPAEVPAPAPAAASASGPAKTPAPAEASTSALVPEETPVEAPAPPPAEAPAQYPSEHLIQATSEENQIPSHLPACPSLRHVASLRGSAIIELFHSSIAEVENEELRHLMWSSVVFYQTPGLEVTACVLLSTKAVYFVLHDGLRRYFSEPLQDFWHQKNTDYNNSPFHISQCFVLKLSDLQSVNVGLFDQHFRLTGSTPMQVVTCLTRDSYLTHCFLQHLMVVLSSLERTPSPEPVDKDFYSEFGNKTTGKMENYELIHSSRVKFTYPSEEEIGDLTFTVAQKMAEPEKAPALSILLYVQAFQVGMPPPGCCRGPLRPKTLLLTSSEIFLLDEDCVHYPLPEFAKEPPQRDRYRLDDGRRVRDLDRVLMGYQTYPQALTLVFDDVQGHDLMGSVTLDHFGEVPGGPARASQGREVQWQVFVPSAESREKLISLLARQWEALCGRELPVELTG
UniProt Q15738, sequence (Q15738 whole entry, looked up): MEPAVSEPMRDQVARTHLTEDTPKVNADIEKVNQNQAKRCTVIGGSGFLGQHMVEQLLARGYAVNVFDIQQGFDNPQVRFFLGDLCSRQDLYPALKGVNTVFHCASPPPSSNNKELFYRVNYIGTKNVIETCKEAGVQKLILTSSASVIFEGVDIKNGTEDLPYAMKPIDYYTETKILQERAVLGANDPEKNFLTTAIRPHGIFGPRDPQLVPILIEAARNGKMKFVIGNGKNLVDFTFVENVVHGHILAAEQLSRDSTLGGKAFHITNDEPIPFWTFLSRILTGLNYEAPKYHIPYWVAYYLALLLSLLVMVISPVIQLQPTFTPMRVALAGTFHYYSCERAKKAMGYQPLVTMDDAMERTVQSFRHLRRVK
UniProt O60934, sequence (O60934 whole entry, looked up): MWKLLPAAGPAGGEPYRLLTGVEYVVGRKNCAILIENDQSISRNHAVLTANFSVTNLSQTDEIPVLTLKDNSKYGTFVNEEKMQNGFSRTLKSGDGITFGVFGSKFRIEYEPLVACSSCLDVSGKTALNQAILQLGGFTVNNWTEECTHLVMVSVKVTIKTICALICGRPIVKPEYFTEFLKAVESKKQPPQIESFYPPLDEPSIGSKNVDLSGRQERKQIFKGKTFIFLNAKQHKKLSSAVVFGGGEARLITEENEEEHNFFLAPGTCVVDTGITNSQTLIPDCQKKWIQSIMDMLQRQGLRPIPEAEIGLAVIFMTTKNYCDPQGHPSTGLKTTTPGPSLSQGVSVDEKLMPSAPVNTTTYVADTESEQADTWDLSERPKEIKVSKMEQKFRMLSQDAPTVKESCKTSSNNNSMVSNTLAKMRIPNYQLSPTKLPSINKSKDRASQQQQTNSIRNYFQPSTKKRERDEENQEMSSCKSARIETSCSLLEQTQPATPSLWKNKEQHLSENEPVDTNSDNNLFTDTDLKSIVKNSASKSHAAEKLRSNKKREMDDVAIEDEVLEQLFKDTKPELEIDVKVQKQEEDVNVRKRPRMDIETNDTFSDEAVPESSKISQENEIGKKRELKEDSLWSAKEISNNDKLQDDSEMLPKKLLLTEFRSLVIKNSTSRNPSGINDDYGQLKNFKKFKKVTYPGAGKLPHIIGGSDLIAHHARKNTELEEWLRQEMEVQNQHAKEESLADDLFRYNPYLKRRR
UniProt Q12769, sequence (Q12769 whole entry, looked up): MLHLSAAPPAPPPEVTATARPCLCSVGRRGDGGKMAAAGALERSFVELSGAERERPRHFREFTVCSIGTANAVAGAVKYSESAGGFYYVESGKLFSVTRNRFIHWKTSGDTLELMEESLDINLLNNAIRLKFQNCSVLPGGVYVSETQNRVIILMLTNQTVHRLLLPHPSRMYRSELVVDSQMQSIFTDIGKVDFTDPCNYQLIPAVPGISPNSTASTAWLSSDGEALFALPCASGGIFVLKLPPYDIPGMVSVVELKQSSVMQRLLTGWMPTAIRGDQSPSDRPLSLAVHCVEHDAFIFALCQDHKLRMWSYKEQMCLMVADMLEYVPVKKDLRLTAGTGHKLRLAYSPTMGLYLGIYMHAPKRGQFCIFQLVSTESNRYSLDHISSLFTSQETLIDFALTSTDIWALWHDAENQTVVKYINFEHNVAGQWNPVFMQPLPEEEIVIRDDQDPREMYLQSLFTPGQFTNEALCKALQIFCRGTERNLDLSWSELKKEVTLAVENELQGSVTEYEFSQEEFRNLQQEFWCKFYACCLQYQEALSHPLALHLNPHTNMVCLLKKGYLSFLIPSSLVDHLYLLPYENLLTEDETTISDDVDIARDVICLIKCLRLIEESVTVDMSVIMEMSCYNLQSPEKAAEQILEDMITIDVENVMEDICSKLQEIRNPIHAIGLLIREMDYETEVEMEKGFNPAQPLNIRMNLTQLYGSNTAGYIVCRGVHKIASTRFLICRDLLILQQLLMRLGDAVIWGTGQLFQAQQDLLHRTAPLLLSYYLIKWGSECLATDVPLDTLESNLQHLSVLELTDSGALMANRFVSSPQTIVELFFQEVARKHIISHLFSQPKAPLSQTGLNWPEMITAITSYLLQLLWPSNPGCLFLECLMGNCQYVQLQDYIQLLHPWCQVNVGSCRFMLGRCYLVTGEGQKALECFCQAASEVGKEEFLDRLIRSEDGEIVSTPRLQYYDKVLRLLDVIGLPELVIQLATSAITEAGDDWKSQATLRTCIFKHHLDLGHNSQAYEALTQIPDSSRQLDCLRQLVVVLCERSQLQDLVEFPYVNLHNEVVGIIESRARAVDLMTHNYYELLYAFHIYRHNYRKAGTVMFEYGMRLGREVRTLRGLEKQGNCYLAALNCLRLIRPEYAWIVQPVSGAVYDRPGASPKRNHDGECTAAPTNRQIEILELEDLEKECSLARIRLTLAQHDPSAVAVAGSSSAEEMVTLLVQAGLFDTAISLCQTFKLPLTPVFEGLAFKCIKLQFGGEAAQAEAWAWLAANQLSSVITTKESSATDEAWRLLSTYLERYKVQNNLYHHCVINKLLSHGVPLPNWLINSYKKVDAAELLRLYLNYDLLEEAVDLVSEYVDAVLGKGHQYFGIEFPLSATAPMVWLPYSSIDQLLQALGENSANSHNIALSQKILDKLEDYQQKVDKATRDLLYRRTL
UniProt Q9BRP4, sequence (Q9BRP4 whole entry, looked up): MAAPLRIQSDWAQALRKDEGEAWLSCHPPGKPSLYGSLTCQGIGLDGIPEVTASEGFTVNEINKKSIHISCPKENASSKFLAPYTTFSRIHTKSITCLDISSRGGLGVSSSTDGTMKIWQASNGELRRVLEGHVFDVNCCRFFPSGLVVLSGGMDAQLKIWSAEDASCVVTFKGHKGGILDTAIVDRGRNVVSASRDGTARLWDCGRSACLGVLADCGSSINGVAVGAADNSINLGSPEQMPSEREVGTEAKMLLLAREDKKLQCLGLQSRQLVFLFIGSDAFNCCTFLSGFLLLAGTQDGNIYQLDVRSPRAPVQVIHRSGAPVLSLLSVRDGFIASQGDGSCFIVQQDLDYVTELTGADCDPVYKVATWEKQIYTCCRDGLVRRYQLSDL
UniProt Q16621, sequence (Q16621 whole entry, looked up): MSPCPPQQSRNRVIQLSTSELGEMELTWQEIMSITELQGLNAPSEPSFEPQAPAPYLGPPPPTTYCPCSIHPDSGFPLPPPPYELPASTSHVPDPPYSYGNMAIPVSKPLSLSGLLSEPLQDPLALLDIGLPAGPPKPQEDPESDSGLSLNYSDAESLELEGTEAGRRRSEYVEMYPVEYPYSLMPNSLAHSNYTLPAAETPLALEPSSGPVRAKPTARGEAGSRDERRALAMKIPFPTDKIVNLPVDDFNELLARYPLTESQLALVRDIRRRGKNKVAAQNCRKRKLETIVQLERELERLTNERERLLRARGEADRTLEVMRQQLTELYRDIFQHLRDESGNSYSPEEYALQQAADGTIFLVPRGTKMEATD
UniProt Q9H1E3, sequence (Q9H1E3 whole entry, looked up): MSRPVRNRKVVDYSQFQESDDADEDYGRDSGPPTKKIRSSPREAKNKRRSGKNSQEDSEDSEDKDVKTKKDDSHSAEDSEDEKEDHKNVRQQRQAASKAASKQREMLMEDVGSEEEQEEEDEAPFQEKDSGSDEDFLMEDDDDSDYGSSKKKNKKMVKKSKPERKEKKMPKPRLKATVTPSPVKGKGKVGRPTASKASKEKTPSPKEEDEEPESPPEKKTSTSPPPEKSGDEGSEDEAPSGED

Target	log2 fold change [1]	log2 fold change (crizotinib)	log2 fold change [2]	log2 fold change [3]	log2 fold change (duvelisib)	log2 fold change (gandotinib)	log2 fold change (tozasertib)	log2 fold change [4]	log2 fold change (doramapimod)	log2 fold change (ispinesib)	log2 fold change (bafetinib)	log2 fold change [5]	log2 fold change (nilotinib)	log2 fold change [6]	log2 fold change (dasatinib)	log2 fold change [7]	log2 fold change [8]	log2 fold change [9]	log2 fold change (tipifarnib)	log2 fold change (mubritinib)
MTFR1L (UniProt Q9H019)	0.059	-0.162	-0.088	0.153	-0.146	-0.123	-0.084	0.039	0.042	-0.329	-0.1	0.305	0.014	-0.32	-0.167	-0.038	0.07	0.001	-0.062	
NUCKS1 (UniProt Q9H1E3)	-0.147	0.274 (active)	-0.133	0.029	0.005	0.001	-0.064	-0.089	-0.03	0.168	-0.114	-0.128	-0.028	-0.13	0.037	0.169	0.005	0.055	0.059	0.034
PACRGL (UniProt Q8N7B6)	-0.074																			
NFE2 (UniProt Q16621)	-0.006	-0.052	-0.001	-0.031	0.008	-0.091	0.077	-0.015	0.049	0.033	-0.048	-0.13	-0.063	-0.068	-0.016	-0.071	-0.051	-0.08	-0.066	0.026
PAAF1 (UniProt Q9BRP4)	-0.003	-0.003	0.078	-0.071	0	-0.035	-0.042	0.018	-0.022	0.047	-0.011	-0.01	-0.084	0.058	-0.051	-0.026	0.018	0.016	-0.03	0.017
MRPS10 (UniProt P82664)	0.028	0.005	-0.033	0.08	-0.005	0.019	0.002	0.002	0.029	-0.265 (active)	0.057	0.119	-0.097	0.006	-0.005	-0.046	0.002	-0.096	-0.104	0.1
MRPS24 (UniProt Q96EL2)	0.014	-0.031	0.192	0.082	-0.009	-0.117	0.048	0.094	-0.028	-0.427 (active)	0.283	0.183	-0.195	0.057	-0.024	0.028	-0.141	0.008	-0.035	0.186
NUP98 (UniProt P52948)	0.031	-0.02	0.007	-0.009	0.007	-0.044	0.04	0.1	0.022	0.001	-0.008	0.018	-0.034	-0.062	-0.077	-0.044	-0.026	-0.075	0.005	0
NUMA1 (UniProt Q14980)	0.117	-0.001	-0.071	0.089	-0.073	-0.066	0.108	0.07	0.178	-0.089	0.121	0.005	0.031	-0.22	0.019	-0.013	-0.194	-0.031	0.086	-0.043
NOSIP (UniProt Q9Y314)	0.108	0.329	-0.08	-0.03	0.118	-0.118	0.191	0.257	-0.113	0.133	0.085	0.066	-0.11	-0.277	-0.229	0.247	-0.063	-0.111	-0.128	-0.098
NPC1 (UniProt O15118)	0.016	-0.132	0.024	-0.102	0.043	0.015	-0.04	-0.038	-0.087	-0.148	-0.211 (active)	-0.02	0.024	-0.017	-0.001	0.05	0.004	0.012	0.038	-0.027
NBN (UniProt O60934)	0.02	0.009	0.038	-0.063	0.105	-0.069	0.028	0.116	-0.004	0.008	-0.021	0.031	0.018	-0.198	-0.171	0.048	0.031	0.064	-0.016	0.131
NUMB (UniProt P49757)	0.056	-0.189	0.07	-0.068	-0.05	-0.06	-0.082	0.006	-0.012	-0.073	-0.013	0.022	-0.05	-0.078	0.017	-0.12	0.063	-0.008	0.059	-0.053
NECTIN2 (UniProt Q92692)	0.004	0.121	0.082	-0.148	0.062	-0.036	-0.048	-0.038	0.015	0.113	0.03	-0.023	-0.023	0.022	-0.017	0.055	0.096	0.009	0.008	0.023
NISCH (UniProt Q9Y2I1)	-0.026	-0.284	0.035	0.047	-0.363	-0.4	0.006	0.126	0.054	-0.408 (active)	-0.053	0.053	-0.138	-0.158	-0.233	-0.324	-0.002	-0.02	-0.03	-0.009
NSDHL (UniProt Q15738)	0.04	0.314 (active)	0.045	-0.105	0.024	0.239	0.083	0.058	0.22 (active)	-0.016	0.006	0.014	0.033	-0.021	0.054	0.001	0.11	0.133	0.029	0.164
NUP160 (UniProt Q12769)	0.017	-0.014	0.034	-0.027	0.024	-0.06	0.078	0.007	0.019	0.044	-0.127	0.043	-0.078	-0.136	-0.045	-0.06	-0.025	-0.034	-0.042	-0.042
